# Compounds without any hit were thinned out: in the full panel of roughly 83,000, 20% have a hit.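 Assay: single dose, 48 h. Readout: percent growth (0 = no net growth; negative = cell death). Active: <10.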 Values without a mark were called inactive. Active and inactive are the calls of the source.
# How the values were obtained:
# Experiment in all cases: NCI-60 one-dose screen, 48 h (100 = growth as untreated, 0 = no growth, -100 = all killed)
# Conditions in all cases: 10 µM
# HCT-15 colon = test system: HCT-15 colon
# HT29 colon = test system: HT29 colon
# SNB-75 CNS = test system: SNB-75 CNS
# SNB-19 CNS = test system: SNB-19 CNS
# U251 CNS = test system: U251 CNS
# PC-3 prostate = test system: PC-3 prostate
# SK-MEL-5 melanoma = test system: SK-MEL-5 melanoma
# UACC-62 melanoma = test system: UACC-62 melanoma
# LOX IMVI melanoma = test system: LOX IMVI melanoma
# SK-MEL-28 melanoma = test system: SK-MEL-28 melanoma
Compound,growth (HCT-15 colon),growth (HT29 colon),growth (SNB-75 CNS),growth (SNB-19 CNS),growth (U251 CNS),growth (PC-3 prostate),growth (SK-MEL-5 melanoma),growth (UACC-62 melanoma),growth (LOX IMVI melanoma),growth (SK-MEL-28 melanoma)
COc1cc(-c2nc3ccc(C)cc3[nH]2)ccc1OCc1nnc(-c2ccc(CC(C)C)cc2)o1,73.8%,73.3%,83.9%,94.6%,75.6%,88.1%,85.7%,90.3%,103%,87.8%
O=C(NCCCl)c1cc(Cl)cc(Cl)c1,97.1%,107%,76.8%,108%,98.7%,93.2%,101%,94.9%,102%,103%
COc1ccc(-c2ccc(-c3ccc(C(=N)N)c(F)c3)s2)cc1,-78.9% (active),-90% (active),-98.9% (active),-89.6% (active),-95.1% (active),-88.6% (active),-93.9% (active),-88.9% (active),-84.3% (active),-91.5% (active)
Cc1noc(C)c1-c1ccc2nc(NC(=O)[C@H]3CCN(C#N)C3)cn2c1,84.4%,78.1%,67.7%,108%,93.7%,91.7%,86.6%,77.7%,77.7%,104%
O=c1oc2c3ccc4cnccc4c3[nH]c2c2ccccc12,80.9%,-19.7% (active),14.1%,14.6%,-35% (active),71.4%,28.3%,73.2%,13.5%,5.14% (active)
COC(=O)[C@]12CC[C@@H](C)[C@H](C)[C@@H]1C1=CC[C@@H]3[C@@]4(C)CC(=O)[C@H](O)[C@@]5(C)COC(=C45)C[C@@]3(C)[C@]1(C)CC2,-69.7% (active),-61.2% (active),-32.6% (active),-54.1% (active),-88.7% (active),-32.3% (active),-97.2% (active),-75.3% (active),-80.7% (active),-41.8% (active)
COC(=O)[C@]12CC[C@@H](C)[C@H](C)[C@@H]1C1=CC[C@@H]3[C@@]4(C)C/C(=N\O)[C@H](O)[C@@]5(C)COC(=C45)C[C@@]3(C)[C@]1(C)CC2,-92.7% (active),-92.9% (active),-87.8% (active),-66.2% (active),-96.4% (active),-81.5% (active),-97.7% (active),-57.6% (active),-71.6% (active),-60.3% (active)
Oc1ccccc1-c1nnc(Cn2c(Cc3cccc4ccccc34)nc3ccccc32)o1,94%,102%,88.8%,87.1%,99.2%,89.5%,96.3%,88.7%,89.3%,103%
C=CCn1c(C)nc2cc(Nc3nc(Nc4ccc5nc(C)n(CC=C)c5c4)c4ccccc4n3)ccc21,-76.2% (active),-69.4% (active),-96.7% (active),-66.1% (active),-90.7% (active),-91.7% (active),-95.2% (active),-83.3% (active),-83.3% (active),-88% (active)
O=C1NN(c2ccccc2)C(c2cccnc2)=N/C1=C\c1cccnc1,93.9%,97.2%,79.6%,92.7%,102%,92.1%,91.8%,86.1%,82.9%,116%
COCCOC(=O)NC(=O)Nc1ccc(C(=O)c2ccc(Cl)cc2)cc1,20.9%,11.9%,6.4% (active),41.3%,37.8%,32.1%,5.54% (active),25.8%,37.2%,62.6%
O=C(O)CCCCSCCCCC(=O)O,106%,90.4%,95.7%,108%,93.3%,96.8%,93.9%,109%,109%,114%
O=C1CC[C@@H](C(=O)N[C@H]2CSSC[C@@H](C(=O)NCCc3ccccc3)NC(=O)[C@H](Cc3ccccc3)NC(=O)[C@@H]3CCCN3C(=O)[C@@H]3CCCN3C2=O)N1,102%,102%,92.7%,102%,96.8%,84.1%,100%,94.6%,94.1%,102%
N=C(N)c1ccc(-c2ccc(-c3ccccc3)s2)s1,-36.4% (active),-70.1% (active),-6.07% (active),10%,-74.6% (active),-26% (active),14.5%,-84.9% (active),-69.2% (active),-95.9% (active)
CC(=O)OC1Oc2ccccc2-c2oc(=O)c(-c3ccc(F)cc3)cc21 (stereo not given),95.8%,99%,71.8%,100%,76.2%,110%,-35.4% (active),50%,85.3%,96.7%
Cc1ccc(C2C=C(c3ccc(Cl)cc3)N=C3SC=CN32)c(Br)c1 (stereo not given),75.1%,67.9%,75.5%,74.2%,60.3%,65.5%,84.8%,83.3%,55.9%,105%
COc1cc(/C=C/C(=O)c2cc(-c3ccc(C(F)(F)F)cc3)ccc2O)cc(OC)c1OC,60%,60.5%,78.6%,75.4%,69%,44.4%,47.2%,53.5%,19.2%,92.2%
O=C1c2cc(Cl)ccc2-c2c(O)cc(Cl)cc21,81.6%,95.1%,81.2%,59.8%,55.5%,78%,53%,85%,52%,106%
COc1ccc(CCc2nc3cc(-c4c(C)noc4C)ccc3n2CCN2CCOCC2)cc1,52.8%,12.8%,27.8%,48.9%,17%,11.8%,-0.324% (active),20%,50.2%,33.6%
Cc1nc(N)sc1Sc1nc2ccc(Cl)cc2c(=O)n1-c1ccc(Oc2ccccc2)cc1,55.4%,55.9%,96%,69.4%,77.2%,48.9%,76.1%,63.9%,75.5%,95.1%
Cc1cc(C(C)(C)CC(C)(C)C)ccc1OCCOCC[N+](C)(C)Cc1ccccc1,94.6%,-81.2% (active),-63.4% (active),-80.8% (active),-86.2% (active),-19.4% (active),-95.8% (active),-91.9% (active),-92.9% (active),-92% (active)
N#Cc1ccc(-n2cnc(NC(=O)[C@H]3CCN(C#N)C3)c2)cc1,11.1%,15.6%,-1.74% (active),35.1%,7.35% (active),32%,12.1%,18.8%,16.5%,36.4%
Nc1ccc(C2=CC(c3ccc(Cl)cc3)N3C=CSC3=N2)cc1 (stereo not given),-57.7% (active),-42.9% (active),-15.6% (active),-65.2% (active),-83.5% (active),-28.1% (active),-97.6% (active),-67.1% (active),-83.3% (active),-89.7% (active)
CC(=O)[C@H]1CC[C@H]2[C@@H]3CC[C@@H]4CC=C(C=O)C[C@]4(C)[C@H]3CC[C@]12C,96.7%,90.7%,80.5%,97.8%,88.5%,78.5%,90.3%,79.1%,93.7%,93.9%
Cc1cc(C)c2c(Nc3ncnc4c3sc3nc(C)cc(C)c34)n[nH]c2n1,93.2%,102%,94.4%,95.8%,99.4%,88.4%,99.1%,95.4%,95.5%,94.5%
O=C(Nc1cccc(-c2nc3ccccc3[nH]2)c1)c1cccc(NC(=O)c2ccco2)c1,50.9%,27.6%,72.2%,89.4%,61.8%,68.5%,43.4%,-71.7% (active),41.8%,30.3%
COc1ccc(-c2nc(-c3nc4ccc(C)cc4[nH]3)c3ccccn23)cc1,33.7%,21.9%,66.6%,55.3%,42.6%,25.3%,39.9%,47%,46%,84.6%

# Reference: PubChem BioAssay (NCI)
